The values below come from PMC9911399, “Two distinct binding modes provide the RNA-binding protein RbFox with extraordinary sequence specificity”.

B1: UGGUGCA (DNA:RNA)
RNA: GGGAGACCGGAAUUCAGAUUGUCCUGGUGCAUUAAAUCCCGUCGUAGCCACCA
DNA 1: CAATCTGAATTCCGGTCTCCC
DNA 2: TGGTGGCTACGACGGGATT
B2: UGCUGCA (DNA:RNA)
RNA: B1 RNA with G27C
DNA 1: CAATCTGAATTCCGGTCTCCC
DNA 2: TGGTGGCTACGACGGGATT
B3: UGCAGCA (DNA:RNA)
RNA: B1 RNA with G27C, U28A
DNA 1: CAATCTGAATTCCGGTCTCCC
DNA 2: TGGTGGCTACGACGGGATT
B4: CUGUGUG (DNA:RNA)
RNA: B1 RNA with U25C, G26U, C30U, A31G
DNA 1: CAATCTGAATTCCGGTCTCCC
DNA 2: TGGTGGCTACGACGGGATT
B5: ACUCAGC (DNA:RNA)
RNA: GGGAGACCGGAAUUCAGAUUGUCCACUCAGCUUAAAUCCCGUCGUAGCCACCA
DNA 1: CAATCTGAATTCCGGTCTCCC
DNA 2: TGGTGGCTACGACGGGATT
B6: GUAGGCC (DNA:RNA)
RNA: B1 RNA with U25G, G26U, G27A, U28G, A31C
DNA 1: CAATCTGAATTCCGGTCTCCC
DNA 2: TGGTGGCTACGACGGGATT
B7: UAAAGUG (DNA:RNA)
RNA: B1 RNA with G26A, G27A, U28A, C30U, A31G
DNA 1: CAATCTGAATTCCGGTCTCCC
DNA 2: TGGTGGCTACGACGGGATT
B8: CACUAAU (DNA:RNA)
RNA: B5 RNA with A25C, C26A, U27C, C28U, G30A, C31U
DNA 1: CAATCTGAATTCCGGTCTCCC
DNA 2: TGGTGGCTACGACGGGATT
B9: UACCGCC (DNA:RNA)
RNA: B1 RNA with G26A, G27C, U28C, A31C
DNA 1: CAATCTGAATTCCGGTCTCCC
DNA 2: TGGTGGCTACGACGGGATT
B10: AAUUCUA (DNA:RNA)
RNA: B5 RNA with C26A, C28U, A29C, G30U, C31A
DNA 1: CAATCTGAATTCCGGTCTCCC
DNA 2: TGGTGGCTACGACGGGATT
B11: UGCAUCA (DNA:RNA)
RNA: B1 RNA with G27C, U28A, G29U
DNA 1: CAATCTGAATTCCGGTCTCCC
DNA 2: TGGTGGCTACGACGGGATT
B12: UGCAUCC (DNA:RNA)
RNA: B1 RNA with G27C, U28A, G29U, A31C
DNA 1: CAATCTGAATTCCGGTCTCCC
DNA 2: TGGTGGCTACGACGGGATT
B13: UGCAUCG (DNA:RNA)
RNA: B1 RNA with G27C, U28A, G29U, A31G
DNA 1: CAATCTGAATTCCGGTCTCCC
DNA 2: TGGTGGCTACGACGGGATT
B14: AGGGCCC (DNA:RNA)
RNA: B1 RNA with U25A, U28G, G29C, A31C
DNA 1: CAATCTGAATTCCGGTCTCCC
DNA 2: TGGTGGCTACGACGGGATT
B15: GUGAUCC (DNA:RNA)
RNA: B1 RNA with U25G, G26U, U28A, G29U, A31C
DNA 1: CAATCTGAATTCCGGTCTCCC
DNA 2: TGGTGGCTACGACGGGATT
B16: AGGGUCU (DNA:RNA)
RNA: B1 RNA with U25A, U28G, G29U, A31U
DNA 1: CAATCTGAATTCCGGTCTCCC
DNA 2: TGGTGGCTACGACGGGATT
B17: GCUUGCU (DNA:RNA)
RNA: B1 RNA with U25G, G26C, G27U, A31U
DNA 1: CAATCTGAATTCCGGTCTCCC
DNA 2: TGGTGGCTACGACGGGATT
B18: GCUUAAA (DNA:RNA)
RNA: B5 RNA with A25G, C28U, G30A, C31A
DNA 1: CAATCTGAATTCCGGTCTCCC
DNA 2: TGGTGGCTACGACGGGATT
B19: GUCCGCU (DNA:RNA)
RNA: B1 RNA with U25G, G26U, G27C, U28C, A31U
DNA 1: CAATCTGAATTCCGGTCTCCC
DNA 2: TGGTGGCTACGACGGGATT
B20: GCUUUGC (DNA:RNA)
RNA: B5 RNA with A25G, C28U, A29U
DNA 1: CAATCTGAATTCCGGTCTCCC
DNA 2: TGGTGGCTACGACGGGATT
B21: CGCUUGC (DNA:RNA)
RNA: B5 RNA with A25C, C26G, U27C, C28U, A29U
DNA 1: CAATCTGAATTCCGGTCTCCC
DNA 2: TGGTGGCTACGACGGGATT
B22: GCUUGCA (DNA:RNA)
RNA: B1 RNA with U25G, G26C, G27U
DNA 1: CAATCTGAATTCCGGTCTCCC
DNA 2: TGGTGGCTACGACGGGATT
B23: CGUUGCA (DNA:RNA)
RNA: B1 RNA with U25C, G27U
DNA 1: CAATCTGAATTCCGGTCTCCC
DNA 2: TGGTGGCTACGACGGGATT
B24: GCUUGCG (DNA:RNA)
RNA: B1 RNA with U25G, G26C, G27U, A31G
DNA 1: CAATCTGAATTCCGGTCTCCC
DNA 2: TGGTGGCTACGACGGGATT
B25: CCGCUUG (DNA:RNA)
RNA: B5 RNA with A25C, U27G, A29U, G30U, C31G
DNA 1: CAATCTGAATTCCGGTCTCCC
DNA 2: TGGTGGCTACGACGGGATT
B26: UAAGGUC (DNA:RNA)
RNA: B1 RNA with G26A, G27A, U28G, C30U, A31C
DNA 1: CAATCTGAATTCCGGTCTCCC
DNA 2: TGGTGGCTACGACGGGATT
B27: UACUCGA (DNA:RNA)
RNA: B1 RNA with G26A, G27C, G29C, C30G
DNA 1: CAATCTGAATTCCGGTCTCCC
DNA 2: TGGTGGCTACGACGGGATT
B28: AUACUGG (DNA:RNA)
RNA: B5 RNA with C26U, U27A, A29U, C31G
DNA 1: CAATCTGAATTCCGGTCTCCC
DNA 2: TGGTGGCTACGACGGGATT
B29: GUUACCU (DNA:RNA)
RNA: B5 RNA with A25G, C26U, C28A, A29C, G30C, C31U
DNA 1: CAATCTGAATTCCGGTCTCCC
DNA 2: TGGTGGCTACGACGGGATT
B30: CCCUACU (DNA:RNA)
RNA: B5 RNA with A25C, U27C, C28U, G30C, C31U
DNA 1: CAATCTGAATTCCGGTCTCCC
DNA 2: TGGTGGCTACGACGGGATT
B31: UGGGACC (DNA:RNA)
RNA: B1 RNA with U28G, G29A, A31C
DNA 1: CAATCTGAATTCCGGTCTCCC
DNA 2: TGGTGGCTACGACGGGATT
B32: CUGGUCC (DNA:RNA)
RNA: B1 RNA with U25C, G26U, U28G, G29U, A31C
DNA 1: CAATCTGAATTCCGGTCTCCC
DNA 2: TGGTGGCTACGACGGGATT
B33: UGGGUCG (DNA:RNA)
RNA: B1 RNA with U28G, G29U, A31G
DNA 1: CAATCTGAATTCCGGTCTCCC
DNA 2: TGGTGGCTACGACGGGATT
B34: UGGGUCC (DNA:RNA)
RNA: B1 RNA with U28G, G29U, A31C
DNA 1: CAATCTGAATTCCGGTCTCCC
DNA 2: TGGTGGCTACGACGGGATT
B35: UGGGUCA (DNA:RNA)
RNA: B1 RNA with U28G, G29U
DNA 1: CAATCTGAATTCCGGTCTCCC
DNA 2: TGGTGGCTACGACGGGATT
B36: UGGUCCG (DNA:RNA)
RNA: B1 RNA with G29C, A31G
DNA 1: CAATCTGAATTCCGGTCTCCC
DNA 2: TGGTGGCTACGACGGGATT

Numbering of substitutions follows the chain as printed; changes in the protein carry UniProt numbers. The full ranking holds about 16,000 sequences; the median of “ka relative to ugcaugu” is about 0.0091, and the highest 2% start at about 0.032. The entries come from a sample that favours the highest values as a whole.

The assay deals with T1, RBFOX1 RRM (Homo sapiens, UniProt Q9NWB1 109-208).
T1 sequence: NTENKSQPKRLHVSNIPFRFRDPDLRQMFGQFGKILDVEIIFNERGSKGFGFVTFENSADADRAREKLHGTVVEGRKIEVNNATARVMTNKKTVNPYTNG
Put plainly: EMSA; HiTS-Eq, 1 nM pool, 10 min; buffer printed only for the single-RNA assays: 10 mM Tris pH 7.5, 150 mM NaCl, 3.4 mM EDTA, 0.001% NP-40, 30 C. The settings on record: tags: His6 N-terminal (pET28a); label: 5' 32P. In a few lines:
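Purified RbFox RRM, wild type or mutant, was incubated for 10 min in 50 µL with 1 nM of a 5′-radiolabelled RNA pool carrying 7 randomized nucleotides, whose flanks were annealed to DNA oligonucleotides, over a series of increasing protein concentrations. Unbound RNA was resolved on 8% native PAGE, cut out, reverse-transcribed, barcoded by PCR and sequenced on an Illumina HiSeq 2500. Relative association constants were derived from changes in read counts for each RNA species versus the control reaction and normalised to the cognate motif.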
On to B1, for which the binding signal was 0.0327 KA relative to UGCAUGU.
As for B2, the binding signal is 0.0343 KA relative to UGCAUGU.
The value for B3 was 0.0136 KA relative to UGCAUGU.
The value for B4 was 0.027 KA relative to UGCAUGU; that for B5 was 0.00534 KA relative to UGCAUGU; that for B6 was 0.00837 KA relative to UGCAUGU.
The value for B7 was 0.00935 KA relative to UGCAUGU.
With B8, the binding signal was 0.00175 KA relative to UGCAUGU.
The value for B9 was 0.00921 KA relative to UGCAUGU; that for B10 was 0.00109 KA relative to UGCAUGU; that for B11 was 0.0118 KA relative to UGCAUGU.
With B12 the figure was 0.0337 KA relative to UGCAUGU; with B13, 0.0295 KA relative to UGCAUGU; with B14, 0.0184 KA relative to UGCAUGU.
With B15 the figure was 0.0187 KA relative to UGCAUGU; with B16, 0.0254 KA relative to UGCAUGU; with B17, 0.0354 KA relative to UGCAUGU.
For the molecule B18, the binding signal was 0.00504 KA relative to UGCAUGU.
Take B19: the binding signal was 0.0113 KA relative to UGCAUGU.
Regarding B20, the binding signal was 0.0232 KA relative to UGCAUGU.
For B21, the binding signal is 0.032 KA relative to UGCAUGU.
For B22, the binding signal is 0.0329 KA relative to UGCAUGU.
With B23 the figure was 0.0228 KA relative to UGCAUGU; with B24, 0.0193 KA relative to UGCAUGU.
Turning to B25, the binding signal was 0.0253 KA relative to UGCAUGU.
B26: the binding signal is 0.0168 KA relative to UGCAUGU.
With B27 the figure was 0.0112 KA relative to UGCAUGU; with B28, 0.00795 KA relative to UGCAUGU; with B29, 0.00787 KA relative to UGCAUGU.
With B30 the figure was 0.00609 KA relative to UGCAUGU; with B31, 0.0142 KA relative to UGCAUGU.
With B32 the figure was 0.0227 KA relative to UGCAUGU; with B33, 0.0407 KA relative to UGCAUGU.
With B34, the binding signal is 0.0332 KA relative to UGCAUGU.
The value for B35 was 0.0232 KA relative to UGCAUGU; that for B36 was 0.017 KA relative to UGCAUGU.
